According to PubChem BioAssay AID932 (The Scripps Research Institute Molecular Screening Center, 2007):
The whole screen tested about 200,000 compounds, of which about 5,100 (2.5%) were called active. This excerpt belongs to a sample that is enriched for actives. Unmarked numbers belong to inactive results.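 How the source made its calls: active means activation above the screen-wide mean activation plus 3 SD (cut at about 130% in these data); inactive means the rest.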

Test: potentiators of IFN-gamma driven STAT1 reporter – cell-based, HTS, luciferase reporter, primary screen (AID 932);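 further: raw ratio to IFN-gamma control signal so 100% means no change and 0% no light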
Conditions: NIH 3T3 STAT1-luciferase reporter, luminescence, at 5.5 µM, hits give high values, 100% = IFN-gamma alone, no compound

**Q.** Which activation (% of control) does the source give for O=C1Nc2cc(Cl)c(Cl)cc2N(O)N1c1ccccc1Cl here?
**A.** Its activation (% of control) is 82.7%.

**Q.** With Cc1ccc(C)c(NC(=S)NNC(=O)c2csc(C)c2)c1 as the molecule, how does the activation (% of control) read?
**A.** Its activation (% of control) is 97.8%.

**Q.** With CC(C)(C)NC(=O)NC(=O)COC(=O)Cc1c(F)cccc1Cl as the molecule, how does the activation (% of control) read?
**A.** Its activation (% of control) is 113%.

**Q.** For CNC(=S)N/N=C/c1ccc(OCc2ccccc2)c(Br)c1, which activation (% of control) is on record?
**A.** The activation (% of control) was 119%.

**Q.** Which activation (% of control) does the source give for Fc1cccc(Cl)c1CSc1ccc(-c2ccco2)nn1 here?
**A.** Its activation (% of control) is 126%.

**Q.** With c1n[nH]c(NCc2ccc3c(c2)OCO3)n1 as the molecule, how does the activation (% of control) read?
**A.** Its activation (% of control) is 89.7%.

**Q.** With COCCn1c(N)c(N(Cc2ccccc2)C(=O)C2CCCCC2)c(=O)[nH]c1=O as the molecule, how does the activation (% of control) read?
**A.** Its activation (% of control) is 98%.

**Q.** For [O-][n+]1onc2c1CCc1[nH]c(-c3ccccc3)nc1-2, which activation (% of control) is on record?
**A.** Its activation (% of control) is 101%.

**Q.** With CC(NC(=O)COC(=O)c1ccc2c(c1)OCO2)c1ccccc1 (stereo unspecified) as the molecule, how does the activation (% of control) read?
**A.** The activation (% of control) was 102%.

**Q.** For C/C(=N\Nc1ncc(Cl)cc1Cl)c1ccc(S(=O)(=O)NCc2ccco2)cc1, which activation (% of control) is on record?
**A.** The activation (% of control) was 131% (active).

**Q.** With COc1ccc(C=Nc2cccc3ncccc23)cc1 as the molecule, how does the activation (% of control) read?
**A.** Its activation (% of control) is 99.7%.

**Q.** With Cc1cccc(-n2cnc(C(=O)NNC(=S)Nc3ccccc3)c2)n1 as the molecule, how does the activation (% of control) read?
**A.** Its activation (% of control) is 92%.

**Q.** Which activation (% of control) does the source give for CC(=O)Nc1ccc(/C=N/NC(=O)c2cccs2)cc1 here?
**A.** The activation (% of control) was 136% (active).

**Q.** Which activation (% of control) does the source give for CN(c1ccccc1)S(=O)(=O)c1ccc(Cl)c(C(=O)NCCc2c[nH]c3ccccc23)c1 here?
**A.** Its activation (% of control) is 95%.

**Q.** For c1csc(-c2nc(-c3ccncc3)no2)c1, which activation (% of control) is on record?
**A.** The activation (% of control) was 130% (active).

**Q.** For CCC(=O)Nc1ccc(C(=O)Nc2cc(C)on2)cc1, which activation (% of control) is on record?
**A.** Its activation (% of control) is 107%.

**Q.** Which activation (% of control) does the source give for CC(=O)Nc1cccc(-c2csc(Nc3cccc(C)n3)n2)c1 here?
**A.** Its activation (% of control) is 175% (active).

**Q.** For O=C(NC1CC1)c1cccc(Br)c1, which activation (% of control) is on record?
**A.** Its activation (% of control) is 98.5%.

**Q.** Which activation (% of control) does the source give for CCOn1c(=O)c(=O)n(O)c2ccccc21 here?
**A.** Its activation (% of control) is 95.6%.

**Q.** For CC(=O)c1sc(NC(=O)C2=NN(c3ccccc3)C(=O)CC2)nc1C, which activation (% of control) is on record?
**A.** The activation (% of control) was 98.2%.

**Q.** With Cc1cccc(NC(=O)/C=C/c2ccc3c(c2)OCO3)n1 as the molecule, how does the activation (% of control) read?
**A.** The activation (% of control) was 135% (active).

**Q.** For Cc1ccc(OCCOCCOc2ccc(Br)cc2/C=N\NC(=O)c2ccncc2)cc1, which activation (% of control) is on record?
**A.** The activation (% of control) was 102%.

**Q.** With CCSc1nc(C)c(CCOc2cccc(C)c2)c(=O)[nH]1 as the molecule, how does the activation (% of control) read?
**A.** The activation (% of control) was 102%.

**Q.** For COc1ccc(C2COC(=O)C2=N)c(NC(=O)c2ccccc2)c1 (stereo unspecified), which activation (% of control) is on record?
**A.** The activation (% of control) was 107%.

**Q.** Which activation (% of control) does the source give for CC(C)C(O)C1CCN(Cc2nc(Cc3ccccc3Cl)no2)CC1 (stereo unspecified) here?
**A.** Its activation (% of control) is 105%.

**Q.** Which activation (% of control) does the source give for COc1ccc(CCNc2nc(-c3cccc(NC(C)=O)c3)cs2)cc1OC here?
**A.** The activation (% of control) was 88.5%.
